# In PubChem BioAssay (NCATS):
# Results filed as inconclusive are left out. Where a call stands in place of a potency, no number is given. The source made the active and inactive calls. The call rests on the fitted dose curve; in most records, active means well fitted inhibition curve with a large enough effect; inconclusive means small, poorly fitted or top-dose-only effect; inactive means flat fitted curve, though single readings scatter.
# Molecular target: Calcium and integrin-binding protein 1 (Homo sapiens) (UniProt Q99828)
# Test: Primary qHTS for Identification of Calcium Integrin Binding Protein 1 (CIB1) Competitor (AID 1508620);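 further: GST tagged CIB1 binding a fluorescein labelled alphaIIb integrin peptide tracer; top concentration of the series differs between compounds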
# Details: CIB1-GST / FITC-alphaIIb peptide fluorescence polarization; series mostly up to 114 µM
# How it was run: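 CIB1-GST (1 uM final) and compound incubated 15 min at room temperature before adding FITC-alphaIIb peptide tracer (100 nM final). Competition for binding read by fluorescence polarization (ex 480, em 540) after another 15 min at room temperature.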
# Calcium and integrin-binding protein 1 (Homo sapiens), sequence (Q99828 whole entry, looked up): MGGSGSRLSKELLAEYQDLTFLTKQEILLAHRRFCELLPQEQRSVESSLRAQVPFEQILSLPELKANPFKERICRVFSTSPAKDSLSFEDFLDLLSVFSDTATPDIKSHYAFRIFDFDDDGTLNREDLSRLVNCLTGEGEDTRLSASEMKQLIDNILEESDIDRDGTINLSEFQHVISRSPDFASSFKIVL
row,SMILES,Potency
1,COc1ccc(NC(=O)c2[nH]c(C)c(C(C)=O)c2C)cc1S(=O)(=O)Nc1ccc(C#N)cc1,inactive
2,CC(=O)Nc1cccc(OC2=NS(=O)(=O)c3ccccc32)c1,inactive
3,Cc1nnc(-c2cnn(C)c2N)n1CCc1cccs1,inactive
4,O=C(Nc1cccc2nn(-c3ccc(F)cc3)cc12)c1ccccn1,inactive
5,O=S(=O)(c1ccc2c(c1)OCCO2)N1CCN(S(=O)(=O)c2cccs2)CC1,inactive
6,O=C1CCCC2=C1C(c1[nH]ncc1Cl)N=C(Nc1nc3cccc(Cl)c3o1)N2 (centres undefined),inactive
7,Cc1cc(C)nc(NC(=S)N2CCN(c3nncs3)CC2)c1,inactive
8,O=C(OCc1c(-c2ccccc2)no[n+]1[O-])c1ccccc1,inactive
9,CC(C)c1ccccc1-c1ncc(F)c(NCc2ccc(-c3ccn[nH]3)cc2)n1,inactive
10,Cc1ccc(-c2ccc(CNc3nc(-c4ccccc4C(C)C)nc4ccccc34)cc2)cn1,inactive
11,Cc1ccc(CN(C)c2ncnc3ccc(-c4ccc(CO)o4)cc23)o1,inactive
12,CC1(C)CC(=O)C2=C(C1)NC(Nc1nc3ccccc3o1)=NC21CCCCC1,inactive
13,O=C1CCCC2=C1C(c1ccccc1I)N=C(Nc1nc3ccccc3o1)N2 (centres undefined),inactive
14,O=C1Nc2c(Cl)cccc2/C1=C\c1cc(Cl)c(O)c(Cl)c1,inactive
15,CCN(Cc1ccccc1)c1ccc(Br)cn1,inactive
16,Cc1cc2c(s1)c1cnn(Cc3cc(F)c(Cl)cc3Cl)c(=O)c1n2C,inactive
17,COc1ccc(C2=Nn3c(nnc3-c3ccccc3C)SC2)cc1OC,inactive
18,O=C(O)c1ccc2c(c1)C(=O)N(CCc1ccc(O)cc1)C2=O,inactive
19,O=[S+]([O-])(NC[C@H]1CCC[C@H](CN[S+](=O)([O-])c2c(F)cccc2F)C1)c1ccc2c(c1)OCCO2,inactive
20,NC(=O)C1CCN(c2ncc(-c3ccc4c(c3)OCCO4)s2)CC1,inactive

row,SMILES,Potency
1,O=c1c2[nH]c3cc(Br)sc3c2cnn1Cc1ccccc1F,inactive
2,Cc1ccc(OCCn2c(CCNC(=O)COc3ccccc3Br)nc3ccccc32)cc1,inactive
3,O=[S+]([O-])(Nc1ccc(C2CCNCC2)cc1)c1ccc(NCc2ccc(Cl)cc2O)cc1,inactive
4,Cc1sc(NC(=O)Cc2ccc3c(c2)OCO3)nc1-c1ccc2c(c1)CCN2C(=O)c1ccccc1F,inactive
5,O=C1CCCC2=C1C(c1[nH]ncc1Cl)NC(=NCc1ncc[nH]1)N2 (centres undefined),inactive
6,COc1cccc(N2C(=O)c3ccccc3C2=O)c1,inactive
7,O=c1c(Nc2ccc(Br)c(Br)c2)c(Nc2nnc(-c3ccncc3)s2)c1=O,inactive
8,S=C(NCCCc1cnc[nH]1)NCCCN(Cc1ccc(Cl)c(Cl)c1)c1ccccn1,inactive
9,Cc1nc(-c2ccc(S(=O)(=O)Nc3ccc(C)c(C)c3)s2)cs1,inactive
10,CC(=O)Nc1sc2c(c1-c1nc3ccccc3s1)CN(C1COC1)C2,inactive
11,CC(C)(C)OC(=O)N1CCN(c2ccc(NCc3ccc(-c4ccc(C#N)cc4)s3)cc2)CC1,inactive
12,Cc1c(P(=S)(c2ccccc2)c2ccccc2)[n+]2ccccc2n1CCCc1ccccc1,inactive
13,CC(=O)N1CCN(C(=O)COC(=O)c2ccc([S+](C)(=O)[O-])c([N+](=O)[O-])c2)CC1,inactive
14,CCCCn1cnc2cc(C(=O)N3CCCCC3)ccc21,inactive
15,Cc1cc(N[S+](=O)([O-])c2ccc(NC(=O)Cn3c(=O)oc4ccc(Cl)cc43)cc2)no1,inactive
16,COc1ccc(C2Nc3ccccc3C(=O)N2Cc2ccco2)cc1COc1c(C(C)C)cccc1C(C)C (centres undefined),inactive
17,Cc1ccnc(NC(=S)NCCNc2cccc(C(F)(F)F)c2)c1,inactive
18,CCc1ccc(-c2nn3c(C)nnc3s2)cc1NC(=O)c1ccc(-c2cccc(Cl)c2)o1,inactive
19,Cc1cc(C)nc(NC(=S)N2CCN(c3cccc(C#N)c3)CC2)c1,inactive
